DAX1 inh-1 – inhibits human nuclear receptor DAX1 | P51843 | HEK293 Gal4-DAX1 luciferase reporter, luminescence | inhibition, % at 6.75 µM | 340,000 tested, 0.99% active;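 active = inhibition above the mean over all tested compounds plus 3 SD, cut at about 4.2% in these data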;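 also: 0% = DAX1-transfected cells with DMSO and 100% = empty-vector control cells with DMSO; inhibition shows as a rise in luminescence from relieved DAX1 repression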
hgDAF12 agonist – agonists of H. glycines DAF-12 nuclear receptor. HEK293 GAL4-hgDAF12 UAS-luciferase reporter, agonist luminescence; normalized to butyrate control. activation, % at 6.8 µM. 370,000 tested, 1.8% active. AID 687014;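 active = activation above a cutoff set at the mean of all screened compounds plus 3 SD, cut at about 10% in these data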;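 also: 0% = DMSO wells and 100% = sodium butyrate wells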
hcDAF-12 act – activates DAF-12 receptor from parasite H. contortus | HEK293 hcDAF-12 lit1-tk-luc reporter, luminescence; 0% DMSO, 100% Δ7-dafachronic acid | activation, % at 6.8 µM | 370,000 tested, 1.4% active | AID 652067;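 active = activation above the mean of all tested compounds plus 3 SD, cut at about 5.5% in these data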;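 also: 100% = response to 3 µM Δ7-dafachronic acid high control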
DAX1 inh-2 – inhibitors of DAX1 repression of SF-1 activated StAR promoter; HEK293T StAR-luciferase reporter, SF-1/DAX-1 repression relief; inhibition, % at 6.8 µM; 370,000 tested, 1.1% active; AID 652010;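 active = inhibition above the mean over all tested compounds plus 3 SD, cut at about 3.6% in these data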;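 also: 0% = DAX-1 cells with DMSO and 100% = cells lacking DAX-1 with DMSO; higher inhibition means more luminescence from relief of DAX-1 repression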
ssDAF12 agonist – S. stercoralis DAF-12 activation, primary screen; HEK293 ssDAF-12/GRIP1 lit1-tk-luc reporter, luminescence; % of 3 µM dafachronic acid response; AID 652126; activation, % at 6.8 µM; 370,000 tested, 1% active;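 active = activation above the mean over all tested compounds plus 3 SD, cut at about 0.9% in these data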;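 also: 0% = DMSO-only wells and 100% = 3 µM delta7-dafachronic acid wells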
SMARCA2 act – increases SMARCA2 function in MMTV reporter cells. MG213 cells, MMTV-luciferase reporter, dexamethasone, overnight. activation, % at 9.1 µM. 370,000 tested, 1% active; in the data active = activation above about 7.8%;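 also: 0% = vehicle wells and 100% = reference activator wells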
LXR ag – LXR-beta agonism as hcDAF-12 counter-screen. shares compounds with hcDAF-12 act. HEK293 Gal4-LXR tk-luc reporter, luminescence, 24 h; normalized: DMSO 0%, positive control 100%. activation, % at 6.8 µM. 3,400 tested, under 10 active. AID 743027;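 active = mean percent activation of the reporter above a cutoff set as the average over tested compounds plus their standard deviation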
Target sequence (P55055 whole entry, looked up, the tested form may be a part): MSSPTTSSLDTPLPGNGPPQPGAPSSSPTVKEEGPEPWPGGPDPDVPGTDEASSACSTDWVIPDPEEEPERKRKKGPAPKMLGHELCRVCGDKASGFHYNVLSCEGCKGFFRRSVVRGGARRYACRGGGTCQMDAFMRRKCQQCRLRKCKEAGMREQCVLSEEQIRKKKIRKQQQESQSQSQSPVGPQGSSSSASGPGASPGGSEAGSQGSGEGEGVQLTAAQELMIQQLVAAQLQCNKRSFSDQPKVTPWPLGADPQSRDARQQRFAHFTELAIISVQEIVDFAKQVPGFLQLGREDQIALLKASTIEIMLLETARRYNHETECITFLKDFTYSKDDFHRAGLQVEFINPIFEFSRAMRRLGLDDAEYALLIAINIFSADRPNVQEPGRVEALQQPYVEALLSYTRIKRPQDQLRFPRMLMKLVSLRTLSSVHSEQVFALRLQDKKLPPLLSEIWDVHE
hcDAF12 conf – confirmation of H. contortus DAF-12 agonists; shares compounds with hcDAF-12 act; HEK293 hcDAF-12 lit1-tk-luc reporter, luminescence; % of Δ7-dafachronic acid response; activation, % at 6.8 µM; 3,400 tested, 61% active;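 active = mean activation across triplicate tests above the threshold derived from the earlier primary screen, cut at about 5.5% in these data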;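 also: 0% = DMSO only wells and 100% = 3 µM Δ7-dafachronic acid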
hgDAF12 conf – hgDAF-12 agonism, confirmation assay | shares compounds with hgDAF12 agonist | HEK293 GAL4-hgDAF12 luciferase reporter, agonist mode; percent of butyrate response | activation, % at 6.8 µM | 3,300 tested, 80% active | AID 743050;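 active = mean activation over triplicate wells above the hit cutoff derived from the earlier primary screen, cut at about 11% in these data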;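 also: 0% = DMSO low control and 100% = 2 mM sodium butyrate high control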
LXRb DAF12 ctr – LXR-beta agonism as DAF-12 counter-screen. AID 743051. HEK293 Gal4-LXR luciferase reporter, 24 h. shares compounds with hgDAF12 agonist. activation, % at 6.8 µM. 3,300 tested, under 10 active;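 active = mean activation of the triplicate above a set limit carried over from the primary screen, none filed active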
* hit, by the source's call; · = no result shown; ! = not active in a repeat. In the library only some 4.8% were active in any assay of this set; here they are far more common.

SMILES	DAX1 inh-1	hgDAF12 agonist	hcDAF-12 act	DAX1 inh-2	ssDAF12 agonist	SMARCA2 act	LXR ag	hcDAF12 conf	others
Cc1cc(Br)cn2c(CC(=O)N3CCCCC3)c(-c3ccc(F)cc3)nc12	·	6	3	2	0	-1	·	·
O=c1[nH]c(=O)n(CC2CCCO2)c(O)c1/C=C1\C=Nc2ccccc21 (stereo not drawn)	5.4*!	5	6.1*	0	-1	1	0	4
CN1OC[C@@H]2CN[C@H](c3ccc(Br)cc3)C[C@@H]21	0	0	1	1	-1	-2	·	·
COc1ccc2c(c1)NP(=S)(Oc1ccccc1)N2 (stereo not drawn)	4	13*	5	1	0	7	·	·	hgDAF12 conf=8;LXRb DAF12 ctr=0
O=C1c2ccccc2-c2cc3ccccc3cc21	2	6	6.6*	0	1	8	0	7.1*
Cc1ccc(-c2nn(Cc3ccccc3)cc2C=O)cc1	2	8	9.4*	3	0	1	0	4
c1ccc2c(CN3CCOCC3)c[nH]c2c1	1	-1	7.0*	0	-1	-2	0	5
CC(=O)OC1CC(OC2C(O)CC(OC3C(O)CC(OC4CCC5(C)C(CCC6C5CCC5(C)C(C7=CC(=O)OC7)C(O)CC65O)C4)OC3C)OC2C)OC(C)C1OC1OC(CO)C(O)C(O)C1O (stereo not drawn)	-6	-15	-4	-7	-2	-9	·	·
CC(NC1CCCCC1)C(O)C12CC3CC(CC(C3)C1)C2 (stereo not drawn)	0	0	-1	1	-1	0	·	·
CN1CC(C(=O)c2ccc(F)cc2)C(c2ccc(F)cc2)C1 (stereo not drawn)	0	0	4	0	-1	2	·	·
CCOP(=O)(OCC)C1(O)C(=O)Nc2ccccc21 (stereo not drawn)	1	0	7.1*	0	0	0	0	3
CCCCn1c(=O)c(C(=O)Nc2ccccc2F)c(O)c2ccccc21	0	0	7.0*	0	0	-2	0	6.1*
O=C(Cc1ccc(N(CCCl)CCCl)cc1)NC(Cc1ccc(Cl)cc1)C(=O)O (stereo not drawn)	2	1	-2	0	-1	0	·	·
COc1ccc2[nH]c(C)c(CCNCc3cc(OC)c(OC)c(OC)c3)c2c1	0	-2	-1	-1	-2	-2	·	·
CN1C(=O)NC(=O)C(C)(C2=CCCCC2)C1=O (stereo not drawn)	3	22*	5	3.9*	-1	-1	·	·	hgDAF12 conf=13*;LXRb DAF12 ctr=0
CC[C@@H]1C[C@H]2CC[C@H](O2)[C@H](C)C(=O)O[C@@H](C)C[C@@H]2CC[C@@H](O2)[C@@H](C)C(=O)O[C@H](C)C[C@H]2CC[C@H](O2)[C@H](C)C(=O)O[C@@H](C)C[C@@H]2CC[C@@H](O2)[C@@H](C)C(=O)O1	·	-11	-6	-6	-3	-6	·	·
C=CCn1c(O)c(C(CC)=Nc2ccc(N(C)C)cc2)c(=O)[nH]c1=O	·	-3	-1	0	-1	3	·	·
O=C(c1cc2cc(Br)ccc2[nH]1)N1CCC2(CC1)OCCO2	0	3	7.6*	0	0	-1	0	5
O=[N+]([O-])c1ccc(C2[C@H]3C(c4ccccc4)=NC4(CCCCC4)N23)cc1 (stereo partly drawn)	0	-2	1	0	-1	3	·	·
CC(=O)n1cc(C=C2C(=O)NC(=O)NC2=O)c2ccccc21	1	-2	9.8*	1	1	-2	0	5
CC(=Nc1ccccc1N)c1c(O)n(C)c(=O)[nH]c1=O	3	10	7.7*	2	1.8*	6	0	1
COc1cc2c3cc1Oc1c(OC)c(OC)cc4c1[C@H](Cc1ccc(cc1)Oc1cc(ccc1O)C[C@H]3N(C)CC2)N(C)CC4	2	0	1	1	-1	7	·	·
C/C(=N\NC(N)=O)c1c(O)n(C)c(=O)n(C)c1=O	1	-1	-1	0	0	-1	·	·
Nc1ccccc1C(=O)OCCOc1ccccc1	1	11*	9.3*	4.3*	0	3	2	7.5*
CC1=CC(=O)NP(=O)(Oc2ccc3ccccc3c2)N1 (stereo not drawn)	0	0	-1	1	-1	3	·	·
COc1cc(CNCCc2c[nH]c3ccccc23)cc(OC)c1	1	0	8.5*	0	-1	1	0	1
COc1ccc(-c2cc(=Nc3cccc(C(=O)O)c3)c3cc(C)ccc3o2)cc1	-1	19*	5	3	0.9*	3	·	·	hgDAF12 conf=19*;LXRb DAF12 ctr=1
CCCCn1c(=O)c(C(=O)Nc2ccsc2C(=O)OC)c(O)c2ccccc21	0	3	7.2*	1	0	-1	0	5
CC(C)Oc1ccc(C2C(C#N)=C(N)Oc3c2c(=O)oc2ccccc32)cc1 (stereo not drawn)	0	1	0	0	-1	-4	·	·
COc1cccc(-n2c(=S)[nH]c3ccccc3c2=O)c1	-1	0	3	-1	-2	-2	·	·

Bioassay records deposited in PubChem BioAssay by The Scripps Research Institute Molecular Screening Center.
